According to PubChem BioAssay AID1159580 (chemical genetic matrix, 2015):
Where “and” joins values, the source holds several entries; their conditions need not be identical. Identical values can stand only once. The campaign covered roughly 5,500 compounds. About 2,000 (36%) were called active. About 18% were inconclusive and are not listed. Cut-off read from the data, not from the text of the source: active = normalized growth mostly below about 0.91 (no sharp cut-off); inconclusive = no clear call, values can overlap the other calls; inactive = mostly above about 0.92. This is one part of the list.

Experiment: chemical genetic growth profiling, strain panel (AID 1159580);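 note: tested at 20 µM; growth read once vehicle control cultures reached saturation at 30 °C; 1 = growth at the plate median or of vehicle wells; lower values mean less growth of the strain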
Details: S. cerevisiae deletion strains, growth OD

Measured: normalized growth

Cc1ccsc1/C=C/C1=NCCCN1C
inactive: locus YAL013W, strain DEP1, hits give low values 1.01 | locus YAL021C, strain ccr4, hits give low values 1 | locus YAL026C, strain drs2, hits give low values 0.996 | locus YAL030W, strain snc1, hits give low values 0.996 | locus YBL061C, strain skt5, hits give low values 0.984 | locus YBR009C, strain hhf1, hits give low values 1 | locus YBR021W, strain FUR4, hits give low values 1.02 | locus YBR023C, strain chs3, hits give low values 0.984 | locus YBR171W, strain sec66, hits give low values 0.99 | locus YBR229C, strain ROT2, hits give low values 1.01 | locus YBR231C, strain swc5, hits give low values 1.07 | locus YBR279W, strain paf1, hits give low values 0.992 | locus YCL011C, strain gbp2, hits give low values 0.982 | locus YCL016C, strain dcc1, hits give low values 0.996 | locus YCL029C, strain bik1, hits give low values 0.969 | locus YCL061C, strain MRC1, hits give low values 0.992 | locus YCL069W, strain vba3, hits give low values 0.986 | locus YCR088W, strain abp1, hits give low values 0.993 | locus YDL005C, strain med2, hits give low values 0.983 | locus YDL035C, strain GPR1, hits give low values 1.02 | locus YDL040C, strain nat1, hits give low values 0.985 | locus YDL074C, strain BRE1, hits give low values 0.995 | locus YDL101C, strain DUN1, hits give low values 0.991 | locus YDL134C, strain PPH21, hits give low values 1.02 | locus YDL185W, strain tfp1, hits give low values 0.938 | locus YDL192W, strain arf1, hits give low values 0.972 | locus YDR001C, strain nth1, hits give low values 0.996 | locus YDR069C, strain doa4, hits give low values 0.993 | locus YDR101C, strain arx1, hits give low values 0.965 | locus YDR137W, strain rgp1, hits give low values 0.941 | locus YDR150W, strain NUM1, hits give low values 0.998 | locus YDR159W, strain sac3, hits give low values 0.998 | locus YDR162C, strain NBP2, hits give low values 1.01 | locus YDR195W, strain ref2 1.01 | locus YDR297W, strain sur2, hits give low values 1 | locus YDR318W, strain mcm21, hits give low values 0.972 | locus YDR334W, strain swr1, hits give low values 0.986 | locus YDR335W, strain msn5, hits give low values 0.991 | locus YDR388W, hits give low values 0.98 | locus YDR392W, strain spt3, hits give low values 0.992 | locus YDR502C, strain sam2, hits give low values 1 | locus YEL003W, strain gim4, hits give low values 0.996 | locus YEL037C, strain rad23, hits give low values 0.995 | locus YEL061C, strain CIN8 (second series), hits give low values 0.992 | locus YEL061C, strain CIN8, hits give low values 1 | locus YER015W, strain faa2, hits give low values 0.971 | locus YER016W, strain bim1, hits give low values 0.982 | locus YER110C, hits give low values 0.982 | locus YER111C, strain swi4, hits give low values 0.989 | locus YER155C, strain BEM2 (second series), hits give low values 1 | locus YER155C, strain BEM2, hits give low values 0.988 | locus YER167W, strain BCK2, hits give low values 1.01 | locus YFR010W, strain ubp6, hits give low values 0.992 | locus YGL078C, strain dbp3, hits give low values 0.984 | locus YGL086W, strain mad1, hits give low values 1.01 | locus YGL167C, strain pmr1, hits give low values 0.987 | locus YGL173C, strain kem1, hits give low values 0.987 | locus YGL227W, strain vid30, hits give low values 0.991 | locus YGL240W, strain doc1, hits give low values 1 | locus YGL248W, strain PDE1, hits give low values 1.02 | locus YGL253W, strain hxk2, hits give low values 0.995 | locus YGR078C, strain PAC10, hits give low values 1 | locus YGR135W, strain pre9, hits give low values 1.01 | locus YGR229C, strain SMI1, hits give low values 1.03 | locus YGR252W, strain gcn5, hits give low values 1.06 | locus YHR013C, strain ard1, hits give low values 0.978 | locus YHR027C, strain rpn1, hits give low values 0.982 | locus YHR030C, strain SLT2, hits give low values 1 and 0.986 | locus YHR079C, strain IRE1 (second series), hits give low values 0.963 | locus YHR079C, strain IRE1, hits give low values 0.974 | locus YHR094C, strain hxt1, hits give low values 0.956 | locus YHR129C, strain ARP1, hits give low values 1 | locus YHR142W, strain chs7, hits give low values 0.997 | locus YHR200W, strain rpn10, hits give low values 0.984 | locus YIL066C, strain RNR3, hits give low values 0.998 | locus YIL073C, strain SPO22, hits give low values 0.91 | locus YIL125W, strain kgd1, hits give low values 0.984 | locus YIR030C, strain dcg1, hits give low values 0.976 | locus YJL092W, strain hpr5, hits give low values 0.993 | locus YJL095W, strain BCK1 (second series), hits give low values 0.991 | locus YJL095W, strain BCK1, hits give low values 0.988 and 1 | locus YJL115W, strain asf1, hits give low values 0.99 | locus YJL129C, strain trk1, hits give low values 0.985 | locus YJL134W, strain LCB3, hits give low values 1 | locus YJL154C, strain vps35, hits give low values 0.984 | locus YJL164C, strain tpk1, hits give low values 0.99 | locus YJL166W, strain qcr8, hits give low values 0.994 | locus YJL168C, strain set2, hits give low values 0.984 | locus YJL187C, strain SWE1 (second series), hits give low values 0.99 | locus YJL187C, strain SWE1, hits give low values 0.997 | locus YJR043C, strain POL32, hits give low values 1.01 | locus YJR066W, strain TOR1, hits give low values 0.967
